# Screening results: PubChem BioAssay, National Center for Advancing Translational Sciences (NCATS)
# The list is not random: actives were taken first. Their share in the collection is about 0.9%.
# RXFP1 antagonist = RXFP1 (human) relaxin receptor antagonism. 350,000 tested, 0.59% active. Q9HBX9. HEK293-RXFP1, relaxin-stimulated cAMP HTRF, 30 min; hits give low values. activity change, negative = inhibition, % at 57.5 µM;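 active = activity change of -60% or lower, but not beyond a set lower limit; inconclusive = change between -60% and -40%, or beyond the set limit; inactive = change above -40%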
# Target sequence (Q9HBX9 whole entry, looked up): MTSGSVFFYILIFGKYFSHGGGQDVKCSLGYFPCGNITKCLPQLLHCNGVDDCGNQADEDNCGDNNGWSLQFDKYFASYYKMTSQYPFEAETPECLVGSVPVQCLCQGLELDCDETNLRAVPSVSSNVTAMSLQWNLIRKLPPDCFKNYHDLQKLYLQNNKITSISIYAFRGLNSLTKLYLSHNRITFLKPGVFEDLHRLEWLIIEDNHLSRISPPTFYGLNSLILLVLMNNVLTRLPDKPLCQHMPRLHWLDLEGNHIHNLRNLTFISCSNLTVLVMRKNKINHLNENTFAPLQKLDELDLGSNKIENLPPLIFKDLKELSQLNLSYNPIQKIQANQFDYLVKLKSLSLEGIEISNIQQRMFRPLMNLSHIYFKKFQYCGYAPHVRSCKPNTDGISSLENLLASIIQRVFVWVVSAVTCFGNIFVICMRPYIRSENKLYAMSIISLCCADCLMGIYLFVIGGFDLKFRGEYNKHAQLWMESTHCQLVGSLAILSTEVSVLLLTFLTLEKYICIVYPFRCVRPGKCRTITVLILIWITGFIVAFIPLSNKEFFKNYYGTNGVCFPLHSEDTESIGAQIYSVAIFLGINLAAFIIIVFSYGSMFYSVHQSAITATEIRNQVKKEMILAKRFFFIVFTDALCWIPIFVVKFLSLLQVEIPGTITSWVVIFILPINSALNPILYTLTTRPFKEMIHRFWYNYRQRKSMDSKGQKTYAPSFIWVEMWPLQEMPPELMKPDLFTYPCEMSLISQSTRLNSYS
# gsp antag = antagonizes gsp, the McCune-Albright syndrome mutation | Potency, µM (doses to about 76.9 µM), usual class: inhibitors | AID 624288 | 340,000 tested, 0.4% active | gsp-mutant cells, cAMP HTRF, 30 min; calls by dose curve; cell line not stated here;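 also: intracellular cAMP measured with PDE inhibitor Ro 20-1724 present during compound exposure; nearly all actives have a fitted effect of over 65% in size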
#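 Measurement of cellular cAMP by homogeneous time-resolved fluorescence following a 30 min compound exposure at 37C. The PDE inhibitor […] was present throughout; the assay buffer was DPBS with 0.05% BSA and 0.005% Tween 20.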
# gsp agonist = activates gsp, the McCune-Albright syndrome mutation; 340,000 tested, 0.13% active; Potency, µM (top dose mostly 76.9 µM), actives largely listed as activators; gsp mutant cells, cAMP HTRF, 30 min; active = well fitted activation curve with a large enough effect; inconclusive = small, poorly fitted or top-dose-only effect, or another doubt; inactive = no such curve, though single readings can be large or run the other way; cell line not stated here;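 also: phosphodiesterase inhibitor Ro 20-1724 added with compounds to block cAMP breakdown; nearly all actives have a fitted effect of over 60% in size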
#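 Cells stably selected in G418 were plated at 2000/well, grown 16-24 hr, then given compounds in DMSO with the PDE inhibitor […] (300 uM solution added) for 30 min at 37C; cAMP was read by HTRF.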
# RXFP1 ag = RXFP1 (human) receptor agonism; Q9HBX9; HEK293T-RXFP1 cAMP TR-FRET, 30 min; response scale: percent of porcine relaxin response, buffer zero; Potency, µM (titrated, usually from 57.5 µM), usual class: activators; 370,000 tested, 0.3% active; active = well fitted activation curve with a large enough effect; inconclusive = small, poorly fitted or top-dose-only effect; also: nearly all actives have a fitted effect of over 60% in size
#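 HEK293T cells stably expressing RXFP1 were pretreated with the PDE4 inhibitor Ro 20174, exposed to compounds for 30 min at 37C, lysed, and cAMP was read by TR-FRET. Data normalized to buffer (basal) and 29 nM porcine relaxin (100%).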
# Numbers stand for hits; i = inactive; ? = inconclusive; nt = no result given; [ ] = dose if it differs, or a comment.
SMILES,RXFP1 antagonist,gsp antag,gsp agonist,RXFP1 ag
c1ccc2[nH]c(CSc3ncnc4c3oc3ccccc34)nc2c1,i,i,i,25µM
COc1ccc(-c2nn(-c3ccccc3)cc2/C=C2/SC(=S)N(CCC(=O)O)C2=O)c(C)c1,i,32µM,i,i
Cc1ccc(C(OCC(O)CNC(C)c2ccccc2)c2ccccc2)cc1 (stereo unspecified),-70,i,i[15.4 µM],i
O=C(O)c1ccc(NC(=S)NC(=O)c2ccc(-c3ccccc3)cc2)cc1,?,20µM,i,i
O=C(Nc1ccc(N2CCN(c3ccc(C(F)(F)F)cn3)CC2)nc1)c1cccs1,i,i,i[15.4 µM],i
C/C(N)=C(/C#N)C(=O)CSc1nnc(SCc2ccc(Cl)cc2)s1,i,?,i,i
COc1ccc(C(=O)c2ccccc2)c2c(O)ccc(C(=O)c3ccccc3)c12,i,28µM,i,i
COc1ccc(C)cc1NC(=O)c1ccc2c(SCC(=O)O)c3c(nc2c1)CCCC3,i,i,i,i
CCc1ccccc1NS(=O)(=O)c1ccc2c(c1)OCC(C(=O)N1CCCC1)O2 (stereo unspecified),i,nt,nt,i
O=C1C=C(N2CCCCCC2)C2(CCCCC2)O1,-61.4,i,i,i
CSc1nnc(NC(=O)c2nc(S(=O)(=O)Cc3ccccc3F)ncc2Cl)s1,i,35µM,i[15.4 µM],i
COC(=O)c1cc2oc(C)cc2n1CC(=O)Nc1ccc(C(C)C)cc1,i,nt,nt,i
COc1ccc(/C=N/NC(=O)C(=O)N2CCCC2)cc1,i,i,i[15.4 µM],i
O=C(Nc1sc2c(c1C(=O)O)CCCCC2)c1ccccc1,i,i,?,i
COc1ccccc1N1CCN(c2csc3ccc(Cl)cc3c2=O)CC1,i,nt,nt,i
CCc1ccc(CN(Cc2ccco2)C(=O)COc2ccccc2Cl)cc1,-61,nt,nt,i
COCCn1c(=S)[nH]c2cc(C(=O)N3CCN(c4ccccc4OC)CC3)ccc2c1=O,-112,i,i,i
CC(CCc1ccccc1)NC(=O)COC(=O)c1ccc(S(C)(=O)=O)c([N+](=O)[O-])c1 (stereo unspecified),-89,?,i[15.4 µM],i
CCN(Cc1ccc2c(c1)OCO2)C(=O)CSc1nc(C)nc2sc(C)c(C)c12,i,39.8µM,i,i
COc1ccc(NS(=O)(=O)c2cccc(NC(=O)c3ccc(Cl)nc3)c2)cc1,-71.2,?,i[15.4 µM],i
O=C(O)c1ccccc1NS(=O)(=O)c1ccc(NN=Cc2cccc(Cl)c2)c([N+](=O)[O-])c1,-68,i,i,nt
Cc1ccc(Nc2nc3nonc3[nH]c2=O)cc1C,i,i,i,i
O=C(CCS(=O)(=O)c1ccccc1)N(Cc1cccnc1)c1nc2c(Cl)cccc2s1,i,nt,nt,i
CCc1ccc(C2c3c(-c4ccccc4O)n[nH]c3C(=O)N2Cc2ccncc2)cc1 (stereo unspecified),-83,nt,nt,i
Clc1ccc(C(c2ccccc2Cl)C(Cl)Cl)cc1 (stereo unspecified),-74,i,nt,i
SMILES,RXFP1 antagonist,gsp antag,gsp agonist,RXFP1 ag
CC(C)NC(=O)/C(C#N)=C/c1ccc(N(C)C)o1,i,35.5µM,i[15.4 µM],i
Cc1c(C#N)c2ncn(Cc3ccccn3)c(=O)c2n1-c1ccccc1,i,28µM,i,i
CC1=C(C(=O)Nc2ccccc2)C(c2ccccc2)n2nc(-c3ccco3)nc2N1 (stereo unspecified),nt,nt,nt,i
CCCCN(C)CCn1c(=S)[nH]c2cc(OCC)c(OCC)cc2c1=O,i,i,i,i
O=C(CSc1ccc(-c2ccco2)nn1)Nc1ccccc1,i,i,i[15.4 µM],i
O=C(O)C1CCC(Cn2c(SCc3cc(=O)n4cc(Br)ccc4n3)nc3ccsc3c2=O)CC1 (stereo unspecified),i,nt,i[15.4 µM],8.9µM
Cc1sc2ncnc(N3CCC(C(=O)N(C)CC(=O)Nc4ccccc4Br)CC3)c2c1C,i,35µM,i,i
O=C(O)/C=C\C(=O)Nc1ccc(Oc2ccccc2)cc1,i,i,?,i
Cc1ccc(C(=O)NCC(=O)OCCOc2ccccc2Cl)cc1,-84,i,i[15.4 µM],i
O=C(NCCOC(=O)c1ccc(S(=O)(=O)N2CCOCC2)cc1)c1cccnc1,i,i,28µM,i
CC1(C)OC(=O)C(=Cc2ccc(-c3ccc(S(N)(=O)=O)cc3)o2)C(=O)O1,-105,?,i,i
CC1(C)[C@@H](OC(=O)CCC(=O)O)CC[C@]2(C)[C@H]3C(=O)C=C4[C@@H]5C[C@@](C)(C(=O)O)CC[C@]5(C)CC[C@@]4(C)[C@]3(C)CC[C@@H]12,i,nt,nt,nt
COc1cccc(-c2nc3c(c(SCc4ccccc4)n2)Cc2c(CO)cnc(C)c2O3)c1,i,nt,nt,i
COC(=O)c1cc2oc(C)cc2n1Cc1cc(C)ccc1C,i,nt,nt,i
Cc1ccccc1OCC(O)CNC1CCC(NCC(O)COc2ccccc2C)CC1 (stereo unspecified),-100.8,i,i,i
O=C(CSc1ncnc2c1oc1ccccc12)c1cccs1,i,i,?,22µM
CCC(C)NC(=O)c1cc2c(Cl)nc3ccc(C)cc3c2s1 (stereo unspecified),i,nt,nt,i
CCc1ccc(-c2cc(C)no2)cc1S(=O)(=O)NCc1ccc(OC)cc1,i,nt,nt,i
Cc1ccc(OCc2cc(C(=O)N(C)CCc3nc4ccccc4[nH]3)no2)cc1C,i,35µM,i,i
